Data as given in PubChem BioAssay (Tox21).
Records with an inconclusive call do not appear. Calls of active or inactive are those of the source. The call rests on the fitted dose curve; in most records, active means well fitted activation curve with a large enough effect in the signal ratio in the repeat runs (not every such curve was filed as active); inconclusive means weak or mixed curves; inactive means flat fitted curve, though single readings scatter; the % refers to the signal ratio.

assay: qHTS assay to identify small molecule agonists of the hypoxia (HIF-1) signaling pathway (AID 1224846); conditions: HRE-bla ME-180 cells, beta-lactamase ratio, 17 h; series mostly up to 76.8 µM
Excerpt: U.S. Tox21 Program National Center for Advancing Translational Sciences [NCATS] NIH Chemical Genomics Center [NCGC] U.S. Environmental Protection Agency [EPA] National Institutes of Environmental Health Sciences [NIEHS] National Toxicology Program [NTP] U.S. Food and Drug Administration [FDA] Tox21 Assay Overview: Hypoxia-inducible factor-1 (HIF-1) is the major hypoxia-regulated transcription factor that controls cellular responses to low oxygen concentration. HIF-1 is composed of two subunits: hypoxia responsive HIF-1-alpha and constitutively expressed HIF-1-beta, which is also known as aryl hydrocarbon receptor nuclear translocator. During hypoxic conditions, HIF-1-alpha heterodimerizes with HIF-1-beta and translocates into the nucleus where the HIF-1 complex binds to the hypoxia-response element (HRE) and activates expression of target genes such as VEGF (vascular endothelial growth factor). The HIF-1 pathway is essential to normal growth and development, and is involved in the pathophysiology of cancer, inflammation, and ischemia. Using a beta-lactamase reporter-gene under control of the hypoxia response element, a cell-based assay [CellSensor(TM) HRE-bla ME-180 from Life Technologies, Carlsbad, CA] was used to measure hypoxia-induced signaling. Tox21 10K library compounds were measured for their ability to induce the reporter gene activity.
Tox21 Assay Protocol Summary: HRE-bla ME-180 cells were dispensed at 2,000 cells per well in 6 uL of assay medium containing 0.5% dialyzed FBS into black wall/clear-bottom 1536-well plates using a Multidrop Combi (Thermo Scientific, Waltham, MA) dispenser. After the assay plates were incubated at 37C and 5% CO2 for 5 hrs, 23 nL of compounds dissolved in DMSO, positive controls or DMSO only was transferred to each well of the assay plate using a Pintool station (Kalypsys, San Diego, CA). The assay plates were incubated at 37C and 5% CO2 for 17 hrs. One uL of LiveBLAzerTM B/G FRET substrate (CCF4-AM) (Life Technologies) was added to each well using a Flying Reagent Dispenser (Aurora Discovery, San Diego, CA).
On the % scale 0 is the no-effect control and ±100 the full control effect.

Compound | outcome | activation
CCC=O | inactive | –
CC1=CC(C)C(C=O)CC1 (stereo not given) | inactive | –
COC(=O)CC(C)=O | inactive | –
CC(C)NCCCC1(C(N)=O)c2ccccc2-c2ccccc21 | inactive | –
Cc1c(O)cccc1O | inactive | –
CC/C=C\CC/C=C/CO | inactive | –
CC(=O)OCC(=O)[C@@]1(O)CCC2C3CCC4=CC(=O)CC[C@]4(C)C3[C@@H](O)C[C@@]21C (stereo not given in full) | inactive | –
CCCCC(CC)COC(=O)c1ccccc1O (stereo not given) | inactive | –
CC(C)OC(=O)c1ccccc1 | inactive | –
CCc1nccnc1CC | – | 0.257% [at 15.8 µM] (inactive)
CN(C)CCCNCCCN(C)C | inactive | –
CCCCOCCOCCOCCCC | inactive | –
O=Cc1cccc([N+](=O)[O-])c1 | inactive | –
O=C1CCCCCCCCCCCN1 | inactive | –
CCS(=O)(=O)c1ccc(OC)c(C(=O)OC)c1 | inactive | –
CCCCNC(=O)NCCCC | inactive | –
O=c1n(CCO)c(=O)n(CCO)c(=O)n1CCO | inactive | –
CO[Si](CCCOCC1CO1)(OC)OC (stereo not given) | inactive | –
CC(C)c1cc2c(cc1S(=O)(=O)O)[C@@]1(C)CCC[C@@](C)(C(=O)O)[C@@H]1CC2 | inactive | –
CCCCCSCCCCC | inactive | –

Compound | outcome | activation
CS(=O)(=O)O | inactive | –
Cc1sccc1Br | inactive | –
O=[N+]([O-])c1ccc(F)cc1F | inactive | –
CCCCCCCCS(=O)(=O)Cl | inactive | –
CCCCCCCCCCCCN(CCCCCCCCCCCC)CCCCCCCCCCCC | inactive | –
CCOC(=O)c1c(C)n(C)c2ccc(O)cc12 | inactive | –
CC(C)(CC(=O)O)C(=O)O | inactive | –
COc1ccc2c(c1)c(CC(=O)OCC(=O)O)c(C)n2C(=O)c1ccc(Cl)cc1 | inactive | –
CCc1cccc2c(CCO)c[nH]c12 | inactive | –
NC(=O)c1cn(Cc2c(F)cccc2F)nn1 | inactive | –
CCCC(=O)O[C@]1(C(=O)CO)CC[C@H]2[C@@H]3CCC4=CC(=O)CC[C@]4(C)[C@H]3[C@@H](O)C[C@@]21C | inactive | –
COC(=O)[C@@H](N)Cc1ccc(O)c(O)c1 | inactive | –
CC(=O)CC(C)(C)C1CCCCC1 | inactive | –
CC(C)CCCC(C)N (stereo not given) | inactive | –
C=C(C)CS(=O)(=O)O | inactive | –
CN1C(=O)N(C)C(O)C1O (stereo not given) | inactive | –
CC(C)(c1ccc(O)cc1)c1ccc(O)cc1 | inactive | –
CC(=O)c1ccccc1O | inactive | –
CC1(C)CO[C@@H](CC(=O)O)CN1 | inactive | –
O=C1NC(=O)[C@@]2(CCOc3ccc(F)cc32)N1 | inactive | –
